{"source": "PubChem BioAssay (Tox21)", "note": "Records with an inconclusive call do not appear. Entries that show only a call come without a potency. Active and inactive are the calls of the source. Calls come from the whole dose curve; as a rule, active = well fitted cell-killing curve with a large enough effect in the repeat runs; inconclusive = weak or mixed curves, or effect the other way; inactive = flat fitted curve, though single readings scatter. Potency is the fitted concentration of half-maximal effect."}
{"test": "cAMP Responsive Elements (CRE) small molecule antagonists, cell-based qHTS assay: qHTS cell viability counter screen (AID 2060913); note: nearly all actives have a fitted effect of over 40% in size", "settings": "CRE-bla HEK293T viability, CellTiter-Glo luminescence, 5 h; series mostly up to 92.4 µM", "outline": "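CRE-bla HEK293T cells were seeded in assay medium with 10% dialyzed FBS, incubated 18 hrs at 37 C, then exposed to compounds plus 0.25 uM final NKH477 for 3 hrs. Viability was read by CellTiter-Glo luminescence after 30 min, in the same wells.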"}
{"smiles": "CCCCCOC(=O)c1ccccc1C(=O)OCCCCC", "Potency": "inactive"}
{"smiles": "[F][Sn]([c]1ccccc1)([c]1ccccc1)[c]1ccccc1", "Potency": "5450 nM (active)"}
{"smiles": "Oc1ccc(C2(c3ccc(O)cc3)CCCCC2)cc1", "Potency": "inactive"}
{"smiles": "CCOP(=S)(OCC)SCCl", "Potency": "inactive"}
{"smiles": "Clc1ccc(CCC(Cn2ccnc2)Sc2c(Cl)cccc2Cl)cc1", "note": "(stereo not drawn)", "Potency": "inactive"}
{"smiles": "COc1cc(OC)nc(Sc2cccc(Cl)c2C(=O)O)n1", "Potency": "inactive"}
{"smiles": "CCCCCCCCCC(=O)O[C@H]1CC[C@H]2[C@@H]3CCC4=CC(=O)CC[C@@H]4[C@H]3CC[C@]12C", "Potency": "inactive"}
{"smiles": "CC(=O)NNc1ccccc1", "Potency": "inactive"}
{"smiles": "C/C(=C\\c1ccccc1)[N+](=O)[O-]", "Potency": "inactive"}
{"smiles": "C[C@@H]1O[C@@H](O[C@@H]2C=C3CC[C@@H]4[C@H](CC[C@]5(C)[C@@H](c6ccc(=O)oc6)CC[C@]45O)[C@@]3(C)CC2)[C@H](O)[C@H](O)[C@H]1O", "Potency": "18.8 nM (active)"}
{"smiles": "CCCCCCCCCBr", "Potency": "inactive"}
{"smiles": "CCCCP(CCCC)CCCC", "Potency": "inactive"}
{"smiles": "CCC[CH2][Sn]([CH2]CCC)([CH2]CCC)[CH2]CCC", "Potency": "inactive"}
{"smiles": "Cc1ccn2nc(S(=O)(=O)Nc3c(F)cccc3F)nc2n1", "Potency": "inactive"}
{"smiles": "CCN[C@H](C)Cc1cccc(C(F)(F)F)c1", "Potency": "inactive"}
{"smiles": "O=C(O)C(Cl)Br", "note": "(stereo not drawn)", "Potency": "inactive"}
{"smiles": "CCS(=O)(=O)CCSP(=O)(OC)OC", "Potency": "inactive"}
{"smiles": "c1ccc(OP(Oc2ccccc2)Oc2ccccc2)cc1", "Potency": "inactive"}
{"smiles": "CNNC", "Potency": "inactive"}
{"smiles": "Nc1c(Cl)c(F)nc(OCC(=O)O)c1Cl", "Potency": "inactive"}
{"smiles": "O=C(CCl)NCO", "Potency": "inactive"}
{"smiles": "CC1C(=O)C[C@]2(C(C)C)C[C@H]12", "note": "(stereo partly drawn)", "Potency": "inactive"}
{"smiles": "CC(C)[C@H](C(=O)OC(C#N)c1cccc(Oc2ccccc2)c1)c1ccc(OC(F)F)cc1", "note": "(stereo partly drawn)", "Potency": "inactive"}
